# Laboratory results published in the supplement of paper PMC8728848.
# The sample as a whole holds a higher share of the strongest signals than the screen did.
# B1: Si Bti9 1b-V5-his (Solanum lycopersicum) (protein)
# chain: MQCNRGCDLALASFYVWRGSNLTLISEMFSTSIADIVSYNNRDNIPNQDSVIAGTRINIPFRCDCLNDGEVLGHAFPYRVKSGDTYDLVARNYSDLTTAQWMMKFNSYPENNIPNTVNLSVVVNCSCGNSDVSKDFGLFVTYPVRAEDNLTSVASAANVSEDIIRRYNPAAVSILDIGQGIIYIPGRDRNGNFPPLPTSTDGLSGGAKKGGRADPAFLYKVVINSKLEGKPIPNPLLGLDSTRTGHHHHHH
# Key:
# Test in all cases: glycan array binding signal (z-score within array); higher = stronger binding
# Details in all cases: glycan notation: IUPAC condensed, linker removed
# Fuc(a1-2)Gal(b1-3)GalNAc = biological target: Fuc(a1-2)Gal(b1-3)GalNAc
# In short: (§1)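 Arrays were curated from the Consortium for Functional Glycomics database, 3228 in total, and kept only where the protein sequence was available. Binding is expressed as a within-array Z-score. This score was averaged across arrays of the same protein sequence at different concentrations or buffers and across linkers, and negative values can be read as non-binding.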
# [1] = biological target: Fuc(a1-2)[Gal(a1-3)]Gal(b1-4)[Fuc(a1-3)]Glc
# In short: as §1
# [2] = biological target: Fuc(a1-2)[GalNAc(a1-3)]Gal(b1-4)GlcNAc(b1-2)Man(a1-3)[Fuc(a1-2)[GalNAc(a1-3)]Gal(b1-4)GlcNAc(b1-2)Man(a1-6)]Man(b1-4)GlcNAc(b1-4)[Fuc(a1-6)]GlcNAc
# In short: as §1
# [3] = biological target: Fuc(a1-2)[GalNAc(a1-3)]Gal(b1-4)GlcNAc(b1-3)Gal(b1-4)GlcNAc(b1-3)Gal(b1-4)GlcNAc
# In short: as §1
# [4] = biological target: Fuc(a1-2)[GalNAc(a1-3)]Gal(b1-4)[Fuc(a1-3)]GlcNAc
# In short: as §1
# Gal(a1-3)Gal(b1-3)GlcNAc = biological target: Gal(a1-3)Gal(b1-3)GlcNAc
# In short: as §1
# [5] = biological target: Gal(a1-3)Gal(b1-3)GlcNAc(b1-2)Man
# In short: as §1
# Gal(a1-3)Gal(b1-4)Glc = biological target: Gal(a1-3)Gal(b1-4)Glc
# In short: as §1
# [6] = biological target: Gal(a1-3)Gal(b1-4)GlcNAc(b1-2)Man
# In short: as §1
# [7] = biological target: Gal(a1-3)[Gal(a1-4)]Gal(b1-4)GlcNAc
# In short: as §1
# Gal(b1-3)Gal = biological target: Gal(b1-3)Gal
# In short: as §1
# Gal(b1-3)GlcNAc(b1-2)Man = biological target: Gal(b1-3)GlcNAc(b1-2)Man
# In short: as §1
# [8] = biological target: Gal(b1-3)GlcNAc(b1-2)Man(a1-3)[Gal(b1-3)GlcNAc(b1-2)Man(a1-6)]Man(b1-4)GlcNAc(b1-4)[Fuc(a1-6)]GlcNAc
# In short: as §1
# [9] = biological target: Gal(b1-3)GlcNAc(b1-3)Gal(b1-3)GlcNAc
# In short: as §1
# [10] = biological target: Gal(b1-3)GlcNAc(b1-3)Gal(b1-4)GlcNAc(b1-6)[Gal(b1-3)GlcNAc(b1-3)]Gal(b1-4)Glc
# In short: as §1
# [11] = biological target: Gal(b1-3)[Fuc(a1-4)]GlcNAc(b1-2)Man
# In short: as §1
# [12] = biological target: Gal(b1-4)GlcNAc(b1-2)Man(a1-3)[GlcNAc(b1-2)Man(a1-6)]Man(b1-4)GlcNAc(b1-4)GlcNAc
# In short: as §1
# [13] = biological target: Gal(b1-4)GlcNAc(b1-2)Man(a1-3)[Man(a1-6)]Man(b1-4)GlcNAc(b1-4)GlcNAc
# In short: as §1
# [14] = biological target: Gal(b1-4)GlcNAc(b1-2)Man(a1-6)[GlcNAc(b1-2)Man(a1-3)]Man(b1-4)GlcNAc(b1-4)GlcNAc
# In short: as §1
# [15] = biological target: Gal(b1-4)GlcNAc(b1-3)Gal(b1-4)GlcNAc(b1-3)Gal(b1-4)GlcNAc(b1-3)Gal(b1-4)GlcNAc(b1-3)Gal(b1-4)GlcNAc(b1-2)Man(a1-3)[Gal(b1-4)GlcNAc(b1-3)Gal(b1-4)GlcNAc(b1-3)Gal(b1-4)GlcNAc(b1-3)Gal(b1-4)GlcNAc(b1-3)Gal(b1-4)GlcNAc(b1-2)Man(a1-6)]Man(b1-4)GlcNAc(b1-4)[Fuc(a1-6)]GlcNAc
# In short: as §1
# [16] = biological target: Gal(b1-4)GlcNAc(b1-3)Gal(b1-4)GlcNAc(b1-3)[Gal(b1-4)GlcNAc(b1-3)Gal(b1-4)GlcNAc(b1-6)]GalNAc
# In short: as §1
# [17] = biological target: Gal(b1-4)GlcNAc(b1-3)Gal(b1-4)[Fuc(a1-3)]GlcNAc(b1-3)Gal(b1-4)[Fuc(a1-3)]GlcNAc
# In short: as §1
# [18] = biological target: Gal(b1-4)GlcNAc(b1-6)Gal(b1-4)GlcNAc
# In short: as §1
# [19] = biological target: Gal(b1-4)GlcNAc(b1-6)GalNAc
# In short: as §1
# Gal6P(b1-4)GlcNAc = biological target: Gal6P(b1-4)GlcNAc
# In short: as §1
# [20] = biological target: GalNAc(b1-3)Gal(a1-6)Gal(b1-4)Glc
# In short: as §1
# [21] = biological target: GalNAc3S(b1-4)[Fuc(a1-3)]GlcNAc
# In short: as §1
# GalNAc4S6S(b1-4)GlcNAc = biological target: GalNAc4S6S(b1-4)GlcNAc
# In short: as §1
# [22] = biological target: GlcNAc(b1-2)[GlcNAc(b1-4)]Man(a1-3)[GlcNAc(b1-2)Man(a1-6)]Man(b1-4)GlcNAc(b1-4)GlcNAc
# In short: as §1
# [23] = biological target: GlcNAc(b1-3)Gal(b1-4)GlcNAc(b1-3)Gal(b1-4)GlcNAc(b1-3)Gal(b1-4)GlcNAc(b1-2)Man(a1-3)[GlcNAc(b1-3)Gal(b1-4)GlcNAc(b1-3)Gal(b1-4)GlcNAc(b1-3)Gal(b1-4)GlcNAc(b1-2)Man(a1-6)]Man(b1-4)GlcNAc(b1-4)GlcNAc
# In short: as §1
# GlcNAc(b1-3)GalNAc = biological target: GlcNAc(b1-3)GalNAc
# In short: as §1
# [24] = biological target: GlcNAc(b1-4)GlcNAc(b1-4)GlcNAc(b1-4)GlcNAc(b1-4)GlcNAc(b1-4)GlcNAc
# In short: as §1
# [25] = biological target: GlcNAc(b1-4)[GlcNAc(b1-6)]GalNAc
# In short: as §1
# [26] = biological target: Man(a1-3)[Man(a1-6)]Man(b1-4)GlcNAc(b1-4)GlcNAc
# In short: as §1
# Man(a1-6)Man = biological target: Man(a1-6)Man
# In short: as §1
# [27] = biological target: Neu5Ac(a2-3)Gal(b1-3)GlcNAc6S
# In short: as §1
# [28] = biological target: Neu5Ac(a2-3)Gal(b1-3)[Fuc(a1-4)]GlcNAc(b1-3)Gal(b1-4)[Fuc(a1-3)]GlcNAc
# In short: as §1
# [29] = biological target: Neu5Ac(a2-3)Gal(b1-3)]Neu5Ac(a2-3)Gal(b1-4)]GlcNAc
# In short: as §1
# [30] = biological target: Neu5Ac(a2-3)Gal(b1-4)GlcNAc(b1-2)Man
# In short: as §1
# [31] = biological target: Neu5Ac(a2-3)Gal(b1-4)GlcNAc(b1-6)GalNAc
# In short: as §1
# [32] = biological target: Neu5Ac(a2-3)Gal(b1-4)GlcNAc(b1-6)[Gal(b1-3)]GalNAc
# In short: as §1
# [33] = biological target: Neu5Ac(a2-3)Gal(b1-4)GlcNAc6S
# In short: as §1
# [34] = biological target: Neu5Ac(a2-3)[Neu5Ac(a2-6)]GalNAc
# In short: as §1
# Neu5Ac(a2-6)Gal = biological target: Neu5Ac(a2-6)Gal
# In short: as §1
# [35] = biological target: Neu5Ac(a2-6)Gal(b1-4)GlcNAc(b1-2)Man(a1-6)Man(b1-4)GlcNAc(b1-4)GlcNAc
# In short: as §1
# Neu5Ac(b2-6)GalNAc = biological target: Neu5Ac(b2-6)GalNAc
# In short: as §1
binder,measurement,setting,value
B1,glycan array binding signal (z-score),Fuc(a1-2)Gal(b1-3)GalNAc,-0.261
same,glycan array binding signal (z-score),[1],-0.298
same,glycan array binding signal (z-score),[2],0.032
same,glycan array binding signal (z-score),[3],0.217
same,glycan array binding signal (z-score),[4],-0.245
same,glycan array binding signal (z-score),Gal(a1-3)Gal(b1-3)GlcNAc,11.5
same,glycan array binding signal (z-score),[5],6.21
same,glycan array binding signal (z-score),Gal(a1-3)Gal(b1-4)Glc,-0.169
same,glycan array binding signal (z-score),[6],-0.206
same,glycan array binding signal (z-score),[7],2.94
same,glycan array binding signal (z-score),Gal(b1-3)Gal,-0.313
same,glycan array binding signal (z-score),Gal(b1-3)GlcNAc(b1-2)Man,-0.032
same,glycan array binding signal (z-score),[8],-0.076
same,glycan array binding signal (z-score),[9],0.11
same,glycan array binding signal (z-score),[10],-0.125
same,glycan array binding signal (z-score),[11],1.83
same,glycan array binding signal (z-score),[12],-0.243
same,glycan array binding signal (z-score),[13],-0.294
same,glycan array binding signal (z-score),[14],-0.277
same,glycan array binding signal (z-score),[15],-0.258
same,glycan array binding signal (z-score),[16],0.207
same,glycan array binding signal (z-score),[17],-0.264
same,glycan array binding signal (z-score),[18],-0.272
same,glycan array binding signal (z-score),[19],2.79
same,glycan array binding signal (z-score),Gal6P(b1-4)GlcNAc,-0.317
same,glycan array binding signal (z-score),[20],-0.348
same,glycan array binding signal (z-score),[21],4.72
same,glycan array binding signal (z-score),GalNAc4S6S(b1-4)GlcNAc,-0.18
same,glycan array binding signal (z-score),[22],-0.289
same,glycan array binding signal (z-score),[23],3.41
same,glycan array binding signal (z-score),GlcNAc(b1-3)GalNAc,-0.322
same,glycan array binding signal (z-score),[24],-0.156
same,glycan array binding signal (z-score),[25],5.97
same,glycan array binding signal (z-score),[26],-0.362
same,glycan array binding signal (z-score),Man(a1-6)Man,5.02
same,glycan array binding signal (z-score),[27],0.024
same,glycan array binding signal (z-score),[28],-0.294
same,glycan array binding signal (z-score),[29],-0.311
same,glycan array binding signal (z-score),[30],0.768
same,glycan array binding signal (z-score),[31],-0.254
same,glycan array binding signal (z-score),[32],-0.108
same,glycan array binding signal (z-score),[33],10.6
same,glycan array binding signal (z-score),[34],-0.269
same,glycan array binding signal (z-score),Neu5Ac(a2-6)Gal,3.19
same,glycan array binding signal (z-score),[35],-0.285
same,glycan array binding signal (z-score),Neu5Ac(b2-6)GalNAc,-0.242
